Molecules are shown by their SMILES. The source made the active and inactive calls. How the source made its calls: active means hit-call score of the fitted dose curve at least 0.9, where 1 is the maximum; inactive means score below 0.9.

This test is described as follows: CCTE_Mundy_HCI_Cortical_NOG_BPCount: CCTE's Neurite Outgrowth Assay in rat cortical cells for Branch Point Count, Mundy Lab (AID 2284237).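 On AC50: branch points counted about two days after chemical exposure.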 On the procedure:
CCTE_Mundy_HCI_Cortical_NOG is a multiplexed, cell-based-readout assay that uses rat primary cortical cells with measurements taken at 50.33 hours after chemical dosing in a microplate: 96-well plate.CCTE_Mundy_HCI_Cortical_NOG_BPCount is one of four components of the CCTE_Mundy_HCI_Cortical_NOG assay. It measures neurite outgrowth related to the number of branch points using High Content Imaging of fluorescently labelled markers.[…] Using a type of morphology reporter, loss -of-signal activity can be used to understand developmental effects.
Exposure starts 2 hours post-plating by adding 10 ul of the working solution to 90 ul of media in the wells for a 1/10 dilution. Forty-eight hours after chemical treatment cells are fixed by direct addition of 100 ul of warm (37C) Dulbecco's phosphate buffered saline (DPBS) fixative solution containing 8% paraformaldehyde, 8% sucrose, and 0.1% of 3 mg/ml Hoechst 33342 into each well. Primary antibodies are prepared by dilution in Immunocytochemical Staining Buffer (ISB), 10X Dulbecco's PBS, 0.1% Saponin, 5% Bovine Serum Albumin, 0.5% NaN3 (Sodium Azide) and betaIII-tubulin (rabbit anti-betaIII-tubulin, 1:800) followed by Alexa Fluor-488 secondary (1:500) to label neuronal cell bodies and neurites. A Cellomics ArrayScan VTi HCS Reader is used for automated image acquisition and analysis of neurite outgrowth.
As for `CCOP(=O)(OCC)SCSCC`, the AC50 is 84.1 µM (active).
As for `CC1(C)[C@H](C=C(Cl)Cl)[C@H]1C(=O)OCc1c(F)c(F)cc(F)c1F`, the AC50 was 81.1 µM (active).
As to `O=[As]O`, the AC50 is 2.61 µM (active).
Regarding `C[n+]1ccc(-c2cc[n+](C)cc2)cc1`, the AC50 was 50 µM (active).
Still for that read-out and setting: the value for `CC1(C)C(C=C(Cl)Cl)C1C(=O)O[C@H](C#N)c1cccc(Oc2ccccc2)c1` (some centres undefined) was 80 µM (active).
For the compound `CNC(=N[N+](=O)[O-])NCC1CCOC1` (centres undefined), the compound was classed as inactive.
In the case of `CCC[CH2][Sn]([CH2]CCC)([CH2]CCC)[O][Sn]([CH2]CCC)([CH2]CCC)[CH2]CCC`, the half-maximal activity concentration (AC50) is 0.0277 µM (active).
The same measure, in the same setting: the value for `Cn1nc(C(F)(F)F)c(CS(=O)(=O)C2=NOC(C)(C)C2)c1OC(F)F` was 77.1 µM (active); that for `CC(=O)[O-].[Tl+]` was 50 µM (active).
The same measure, in the same setting: with `[Cd+2].[Cl-].[Cl-]` the figure was 18.9 µM (active).
In the case of `[CH3][Hg][Cl]`, the AC50 was 0.244 µM (active).
Consider `C#CCN(C)[C@H](C)Cc1ccccc1`, for which the result was inactive.
In the case of `Brc1ccc(Oc2ccc(Br)cc2Br)c(Br)c1`, the AC50 is 25.6 µM (active).
Same read-out and setting: with `CC1(C)C(C=C(Cl)c2ccc(Cl)cc2)C1C(=O)OC(C#N)c1ccc(F)c(Oc2ccccc2)c1` (centres undefined) the figure was 23.5 µM (active).
In the case of `COP(=O)(OC)SCN1C(=O)c2ccccc2C1=O`, the call was inactive.
With `Cc1ccc(OP(=O)(Oc2ccc(C)cc2)Oc2ccc(C)cc2)cc1` (tested in a mixture with another compound), the concentration at half-maximal activity (AC50) was 20.2 µM (active).
Regarding `C[C@H](N)Cc1ccccc1`, the compound was classed as inactive.
As to `CCOP(=O)(OCC)OC(Cl)C(Cl)(Cl)Cl` (centres undefined), the compound was classed as inactive.
As for `CC1(C)[C@H](C=C(Cl)Cl)[C@@H]1C(=O)O[C@@H](C#N)c1cccc(Oc2ccccc2)c1`, the compound was classed as inactive.
The same measure, in the same setting: the value for `CCOP(=S)(OCC)SCS(=O)C(C)(C)C` (centres undefined) was “inactive”.
Consider `CCOP(=O)(OCC)SCSC(C)(C)C`, for which the AC50 was 62.1 µM (active).
Consider `C=CCN1CC[C@]23c4c5ccc(O)c4O[C@H]2C(=O)CC[C@@]3(O)[C@H]1C5`, for which the compound was called inactive.
The same measure, in the same setting: the value for `CC1(C)[C@@H](C=C(Cl)Cl)[C@@H]1C(=O)O[C@@H](C#N)c1ccc(F)c(Oc2ccccc2)c1` was “inactive”; that for `CCOP(=O)(Oc1cnc(C(C)(C)C)nc1)OC(C)C` (centres undefined) was “inactive”.

Usually AC50 stands for the concentration at which the activity in the assay is half-maximal.
